# Assay results published in PMC7862700, “An all-to-all approach to the identification of sequence-specific readers for epigenetic DNA modifications on cytosine”.
# Key:
# Experiment in all cases: DAPPL (digital affinity profiling via proximity ligation, sequencing); 10 mM Tris-HCl pH 7.5, 50 mM NaCl, 1 mM DTT, 4% glycerol, room temperature, 30 min; GST-TFs on glutathione beads, 16-mer random dsDNA library, 0.1% formaldehyde crosslink after washing; high values mean tight binding
# FLI1 = molecular target: T1, FLI1 (Homo sapiens, UniProt Q01543 1-452); settings: protein: recombinant; tags: N-terminal GST; dsDNA, one strand shown
# T1 sequence: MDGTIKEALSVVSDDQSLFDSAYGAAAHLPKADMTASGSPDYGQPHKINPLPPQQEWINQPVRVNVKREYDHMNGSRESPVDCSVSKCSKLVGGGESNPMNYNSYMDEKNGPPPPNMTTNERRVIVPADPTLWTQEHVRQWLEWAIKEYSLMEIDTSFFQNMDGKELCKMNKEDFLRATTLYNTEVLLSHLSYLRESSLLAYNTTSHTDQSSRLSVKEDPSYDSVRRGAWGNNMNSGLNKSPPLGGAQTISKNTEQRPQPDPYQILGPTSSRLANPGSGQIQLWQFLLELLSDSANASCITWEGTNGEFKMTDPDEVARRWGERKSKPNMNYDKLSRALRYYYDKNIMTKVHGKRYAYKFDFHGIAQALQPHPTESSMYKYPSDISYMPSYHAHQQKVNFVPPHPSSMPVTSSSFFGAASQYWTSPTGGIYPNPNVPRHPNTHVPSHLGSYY
# In short: (§1)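 GST fusions of human transcription factors were expressed in yeast and captured with glutathione beads. Once given DNA barcodes and pooled alongside a tag-only sample, they were incubated for 30 min at room temperature with 200 nmole of a random double-stranded 16-mer DNA library in Tris/NaCl/DTT/glycerol buffer, then washed, crosslinked (0.1% formaldehyde), proximity-ligated, PCR-amplified and sequenced on an Illumina NextSeq500. The binding signal of each hexamer is its read frequency for a factor divided by its frequency for the tag-only sample.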
# ELK1 = molecular target: T2, ELK1 (Homo sapiens, UniProt P19419 1-428); settings: protein: recombinant; tags: N-terminal GST; dsDNA, one strand shown
# T2 sequence: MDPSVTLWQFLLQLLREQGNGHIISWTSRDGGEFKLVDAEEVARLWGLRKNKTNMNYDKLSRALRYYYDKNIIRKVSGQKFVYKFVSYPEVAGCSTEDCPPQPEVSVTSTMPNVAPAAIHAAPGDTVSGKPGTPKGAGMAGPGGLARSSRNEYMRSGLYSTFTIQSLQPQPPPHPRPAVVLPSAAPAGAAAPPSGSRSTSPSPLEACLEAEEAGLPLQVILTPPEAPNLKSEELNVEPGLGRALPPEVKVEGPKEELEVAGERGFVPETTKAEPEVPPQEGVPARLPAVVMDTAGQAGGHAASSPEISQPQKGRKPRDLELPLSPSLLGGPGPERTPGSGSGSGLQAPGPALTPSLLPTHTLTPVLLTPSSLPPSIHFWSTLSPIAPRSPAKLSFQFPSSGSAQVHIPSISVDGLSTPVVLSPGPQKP
# In short: as §1
# GABPA = molecular target: T3, GABPA (Homo sapiens, UniProt Q06546 1-454); settings: protein: recombinant; tags: N-terminal GST; dsDNA, one strand shown
# T3 sequence: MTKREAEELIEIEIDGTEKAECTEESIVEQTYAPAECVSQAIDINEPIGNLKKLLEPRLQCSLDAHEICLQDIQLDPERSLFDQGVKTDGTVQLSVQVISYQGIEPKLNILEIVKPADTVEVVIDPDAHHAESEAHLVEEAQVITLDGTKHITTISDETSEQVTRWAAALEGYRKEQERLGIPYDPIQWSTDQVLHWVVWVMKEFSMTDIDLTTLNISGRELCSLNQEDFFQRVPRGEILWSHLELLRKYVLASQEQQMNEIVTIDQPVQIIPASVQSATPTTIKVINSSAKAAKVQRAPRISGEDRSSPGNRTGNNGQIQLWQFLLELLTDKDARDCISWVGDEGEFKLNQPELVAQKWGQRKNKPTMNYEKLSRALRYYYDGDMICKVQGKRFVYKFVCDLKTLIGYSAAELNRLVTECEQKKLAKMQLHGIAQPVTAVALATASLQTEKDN
# In short: as §1
# ERG = molecular target: T4, ERG (Homo sapiens, UniProt P11308 1-479); settings: protein: recombinant; tags: N-terminal GST; dsDNA, one strand shown
# T4 sequence: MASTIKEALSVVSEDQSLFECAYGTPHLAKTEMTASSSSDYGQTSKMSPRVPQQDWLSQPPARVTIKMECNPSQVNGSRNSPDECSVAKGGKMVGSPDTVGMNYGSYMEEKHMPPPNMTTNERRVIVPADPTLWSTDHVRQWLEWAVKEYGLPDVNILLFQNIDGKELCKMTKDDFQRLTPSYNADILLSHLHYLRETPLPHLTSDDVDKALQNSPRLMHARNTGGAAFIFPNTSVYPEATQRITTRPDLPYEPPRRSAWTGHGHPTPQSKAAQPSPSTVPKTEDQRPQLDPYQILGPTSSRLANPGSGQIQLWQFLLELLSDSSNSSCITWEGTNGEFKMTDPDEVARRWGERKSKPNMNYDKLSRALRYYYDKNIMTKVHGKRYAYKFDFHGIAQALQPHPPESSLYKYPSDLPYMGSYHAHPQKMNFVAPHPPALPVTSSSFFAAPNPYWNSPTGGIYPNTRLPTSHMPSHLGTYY
# In short: as §1
# ELF1 = ELF1 (Homo sapiens, UniProt P32519 1-619); settings: protein: recombinant; tags: N-terminal GST; dsDNA, one strand shown
# Chain of ELF1 (P32519 whole entry): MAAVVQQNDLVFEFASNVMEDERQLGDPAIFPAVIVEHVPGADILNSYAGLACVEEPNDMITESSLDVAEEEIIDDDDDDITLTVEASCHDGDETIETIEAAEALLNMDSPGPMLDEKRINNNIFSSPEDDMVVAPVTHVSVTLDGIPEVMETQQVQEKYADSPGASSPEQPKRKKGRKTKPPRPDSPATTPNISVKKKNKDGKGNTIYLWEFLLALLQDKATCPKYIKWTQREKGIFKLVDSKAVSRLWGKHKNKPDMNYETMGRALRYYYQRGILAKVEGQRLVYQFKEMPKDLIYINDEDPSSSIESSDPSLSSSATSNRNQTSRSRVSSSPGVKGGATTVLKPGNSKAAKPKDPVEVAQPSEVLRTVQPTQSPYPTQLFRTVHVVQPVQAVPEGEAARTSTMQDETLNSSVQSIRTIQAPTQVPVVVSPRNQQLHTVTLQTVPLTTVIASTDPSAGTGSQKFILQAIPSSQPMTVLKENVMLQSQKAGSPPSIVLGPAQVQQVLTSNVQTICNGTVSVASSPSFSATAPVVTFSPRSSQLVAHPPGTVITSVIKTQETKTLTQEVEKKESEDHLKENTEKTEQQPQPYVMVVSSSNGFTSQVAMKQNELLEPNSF
# In short: as §1
# EHF = molecular target: T5, EHF (Homo sapiens, UniProt Q9NZC4 1-300); settings: protein: recombinant; tags: N-terminal GST; dsDNA, one strand shown
# T5 sequence: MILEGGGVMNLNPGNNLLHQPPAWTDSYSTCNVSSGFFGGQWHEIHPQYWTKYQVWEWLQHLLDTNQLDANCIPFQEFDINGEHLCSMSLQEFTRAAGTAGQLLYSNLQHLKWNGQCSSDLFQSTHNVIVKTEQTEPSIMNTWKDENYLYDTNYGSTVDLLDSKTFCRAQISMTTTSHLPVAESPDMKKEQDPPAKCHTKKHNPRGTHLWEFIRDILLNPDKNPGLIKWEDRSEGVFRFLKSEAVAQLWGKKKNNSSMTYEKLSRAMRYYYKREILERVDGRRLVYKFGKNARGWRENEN
# In short: as §1
# SPI1 = SPI1 (Homo sapiens, UniProt P17947 1-270); settings: protein: recombinant; tags: N-terminal GST; dsDNA, one strand shown
# In short: as §1
# SPIB = SPIB (Homo sapiens, UniProt Q01892 1-262); settings: protein: recombinant; tags: N-terminal GST; dsDNA, one strand shown
# Chain of SPIB (Q01892 whole entry): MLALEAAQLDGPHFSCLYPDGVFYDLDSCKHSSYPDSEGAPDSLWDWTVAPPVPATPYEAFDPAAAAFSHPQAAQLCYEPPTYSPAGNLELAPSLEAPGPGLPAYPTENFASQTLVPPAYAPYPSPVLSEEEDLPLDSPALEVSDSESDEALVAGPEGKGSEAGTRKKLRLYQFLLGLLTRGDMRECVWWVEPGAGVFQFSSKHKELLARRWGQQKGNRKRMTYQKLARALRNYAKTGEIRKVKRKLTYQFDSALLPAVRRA
# In short: as §1
# ELK3 = molecular target: T6, ELK3 (Homo sapiens, UniProt P41970 1-407); settings: protein: recombinant; tags: N-terminal GST; dsDNA, one strand shown
# T6 sequence: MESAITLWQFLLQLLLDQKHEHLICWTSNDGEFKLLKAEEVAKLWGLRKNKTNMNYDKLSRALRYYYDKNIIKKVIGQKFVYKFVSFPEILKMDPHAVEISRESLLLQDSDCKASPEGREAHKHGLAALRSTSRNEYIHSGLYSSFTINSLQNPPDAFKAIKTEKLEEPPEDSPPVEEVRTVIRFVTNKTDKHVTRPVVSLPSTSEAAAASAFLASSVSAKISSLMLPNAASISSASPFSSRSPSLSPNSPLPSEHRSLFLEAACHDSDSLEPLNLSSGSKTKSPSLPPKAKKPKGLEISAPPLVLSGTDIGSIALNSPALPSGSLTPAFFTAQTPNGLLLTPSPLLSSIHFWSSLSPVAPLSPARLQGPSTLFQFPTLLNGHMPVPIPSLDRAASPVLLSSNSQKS
# In short: as §1
# FEV = molecular target: T7, FEV (Homo sapiens, UniProt Q99581 1-238); settings: protein: recombinant; tags: N-terminal GST; dsDNA, one strand shown
# T7 sequence: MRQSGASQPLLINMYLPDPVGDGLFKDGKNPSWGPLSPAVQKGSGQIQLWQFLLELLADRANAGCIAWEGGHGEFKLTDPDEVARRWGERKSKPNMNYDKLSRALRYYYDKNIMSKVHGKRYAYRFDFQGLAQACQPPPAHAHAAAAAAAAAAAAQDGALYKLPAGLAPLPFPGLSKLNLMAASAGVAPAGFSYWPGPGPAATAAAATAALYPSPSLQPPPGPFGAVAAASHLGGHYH
# In short: as §1
# ETV5 = ETV5 (Homo sapiens, UniProt P41161 1-510); settings: protein: recombinant; tags: N-terminal GST; dsDNA, one strand shown
# Chain of ETV5 (P41161 whole entry): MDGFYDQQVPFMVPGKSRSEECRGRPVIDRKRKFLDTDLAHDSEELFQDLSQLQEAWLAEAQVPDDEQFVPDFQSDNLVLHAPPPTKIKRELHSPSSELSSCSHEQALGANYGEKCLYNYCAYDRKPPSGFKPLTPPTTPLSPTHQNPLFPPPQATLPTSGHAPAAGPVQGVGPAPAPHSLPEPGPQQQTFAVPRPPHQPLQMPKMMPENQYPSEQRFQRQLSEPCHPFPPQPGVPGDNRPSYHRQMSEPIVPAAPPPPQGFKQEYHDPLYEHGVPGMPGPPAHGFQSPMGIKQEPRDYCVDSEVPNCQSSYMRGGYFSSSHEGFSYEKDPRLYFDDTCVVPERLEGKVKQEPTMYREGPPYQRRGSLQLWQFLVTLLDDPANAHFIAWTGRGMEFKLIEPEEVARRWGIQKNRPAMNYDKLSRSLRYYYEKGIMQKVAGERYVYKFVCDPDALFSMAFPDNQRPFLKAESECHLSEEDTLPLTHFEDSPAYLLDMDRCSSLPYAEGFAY
# In short: as §1
# HSF1 = HSF1 (Homo sapiens, UniProt Q00613 1-529); settings: protein: recombinant; tags: N-terminal GST; chain copies: 3; dsDNA, one strand shown
# Chain of HSF1 (Q00613 whole entry): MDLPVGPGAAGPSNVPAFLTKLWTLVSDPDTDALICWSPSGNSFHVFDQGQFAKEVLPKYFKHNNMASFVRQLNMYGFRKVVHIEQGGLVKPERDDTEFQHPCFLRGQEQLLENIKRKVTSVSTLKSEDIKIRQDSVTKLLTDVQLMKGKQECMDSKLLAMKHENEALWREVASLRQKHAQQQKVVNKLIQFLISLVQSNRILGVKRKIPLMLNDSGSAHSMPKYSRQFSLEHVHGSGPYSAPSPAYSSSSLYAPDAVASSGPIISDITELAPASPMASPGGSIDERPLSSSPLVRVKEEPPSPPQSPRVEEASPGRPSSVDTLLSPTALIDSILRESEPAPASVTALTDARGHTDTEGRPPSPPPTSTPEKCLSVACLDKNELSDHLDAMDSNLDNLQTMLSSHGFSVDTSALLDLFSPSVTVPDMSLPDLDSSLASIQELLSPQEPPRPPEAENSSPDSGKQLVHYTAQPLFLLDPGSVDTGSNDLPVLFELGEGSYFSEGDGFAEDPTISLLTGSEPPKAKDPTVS
# In short: as §1
# SPIC = molecular target: T8, SPIC (Homo sapiens, UniProt Q8N5J4 1-248); settings: protein: recombinant; tags: N-terminal GST; dsDNA, one strand shown
# T8 sequence: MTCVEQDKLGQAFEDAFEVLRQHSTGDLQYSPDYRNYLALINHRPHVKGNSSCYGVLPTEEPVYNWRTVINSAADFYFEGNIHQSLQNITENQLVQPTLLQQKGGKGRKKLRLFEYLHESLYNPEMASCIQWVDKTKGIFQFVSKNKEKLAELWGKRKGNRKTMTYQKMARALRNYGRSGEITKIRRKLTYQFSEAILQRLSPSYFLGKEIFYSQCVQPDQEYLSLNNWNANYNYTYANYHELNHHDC
# In short: as §1
# ELF4 = ELF4 (Homo sapiens, UniProt Q99607 1-663); settings: protein: recombinant; tags: N-terminal GST; dsDNA, one strand shown
# Chain of ELF4 (Q99607 whole entry): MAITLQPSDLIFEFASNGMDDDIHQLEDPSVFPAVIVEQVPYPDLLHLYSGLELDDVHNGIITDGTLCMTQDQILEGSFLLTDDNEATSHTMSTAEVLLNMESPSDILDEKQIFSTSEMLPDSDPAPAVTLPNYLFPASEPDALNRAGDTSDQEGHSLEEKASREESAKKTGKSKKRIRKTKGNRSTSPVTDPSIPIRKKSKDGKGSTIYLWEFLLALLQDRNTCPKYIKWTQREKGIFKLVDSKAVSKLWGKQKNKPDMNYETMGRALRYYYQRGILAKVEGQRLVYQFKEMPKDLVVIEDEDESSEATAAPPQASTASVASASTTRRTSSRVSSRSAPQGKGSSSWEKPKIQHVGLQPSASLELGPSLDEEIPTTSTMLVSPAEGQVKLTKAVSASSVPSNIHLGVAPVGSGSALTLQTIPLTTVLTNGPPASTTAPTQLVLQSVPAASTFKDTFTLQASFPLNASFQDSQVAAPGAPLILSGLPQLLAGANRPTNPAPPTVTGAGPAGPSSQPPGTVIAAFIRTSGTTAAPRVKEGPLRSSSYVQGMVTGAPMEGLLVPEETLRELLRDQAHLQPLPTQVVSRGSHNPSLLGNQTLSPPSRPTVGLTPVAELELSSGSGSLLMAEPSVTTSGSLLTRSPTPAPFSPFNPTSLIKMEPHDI
# In short: as §1
# ELK4 = molecular target: T9, ELK4 (Homo sapiens, UniProt P28324-2 1-405); settings: protein: recombinant; tags: N-terminal GST; dsDNA, one strand shown
# T9 sequence: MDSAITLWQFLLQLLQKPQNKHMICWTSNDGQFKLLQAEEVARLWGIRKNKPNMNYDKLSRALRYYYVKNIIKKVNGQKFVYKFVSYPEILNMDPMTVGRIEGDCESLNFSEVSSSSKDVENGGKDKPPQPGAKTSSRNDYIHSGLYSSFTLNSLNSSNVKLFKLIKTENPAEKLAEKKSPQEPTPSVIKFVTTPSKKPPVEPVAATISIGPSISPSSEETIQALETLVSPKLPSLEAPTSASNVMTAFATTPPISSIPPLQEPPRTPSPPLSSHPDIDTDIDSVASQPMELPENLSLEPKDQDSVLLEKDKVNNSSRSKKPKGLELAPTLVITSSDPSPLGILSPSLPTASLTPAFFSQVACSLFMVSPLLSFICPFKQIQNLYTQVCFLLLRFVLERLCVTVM
# In short: as §1
# ETV2 = molecular target: T10, ETV2 (Homo sapiens, UniProt O00321 1-342); settings: protein: recombinant; tags: N-terminal GST; dsDNA, one strand shown
# T10 sequence: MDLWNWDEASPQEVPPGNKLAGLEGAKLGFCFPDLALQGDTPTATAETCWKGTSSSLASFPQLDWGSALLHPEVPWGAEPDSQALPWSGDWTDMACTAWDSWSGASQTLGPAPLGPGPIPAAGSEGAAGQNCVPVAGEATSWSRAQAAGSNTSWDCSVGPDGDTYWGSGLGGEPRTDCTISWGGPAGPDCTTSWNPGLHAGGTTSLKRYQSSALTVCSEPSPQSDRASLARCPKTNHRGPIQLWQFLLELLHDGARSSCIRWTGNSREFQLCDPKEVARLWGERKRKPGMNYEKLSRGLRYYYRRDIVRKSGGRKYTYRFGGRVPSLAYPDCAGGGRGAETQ
# In short: as §1
# ELF3 = molecular target: T11, ELF3 (Homo sapiens, UniProt P78545 1-371); settings: protein: recombinant; tags: N-terminal GST; dsDNA, one strand shown
# T11 sequence: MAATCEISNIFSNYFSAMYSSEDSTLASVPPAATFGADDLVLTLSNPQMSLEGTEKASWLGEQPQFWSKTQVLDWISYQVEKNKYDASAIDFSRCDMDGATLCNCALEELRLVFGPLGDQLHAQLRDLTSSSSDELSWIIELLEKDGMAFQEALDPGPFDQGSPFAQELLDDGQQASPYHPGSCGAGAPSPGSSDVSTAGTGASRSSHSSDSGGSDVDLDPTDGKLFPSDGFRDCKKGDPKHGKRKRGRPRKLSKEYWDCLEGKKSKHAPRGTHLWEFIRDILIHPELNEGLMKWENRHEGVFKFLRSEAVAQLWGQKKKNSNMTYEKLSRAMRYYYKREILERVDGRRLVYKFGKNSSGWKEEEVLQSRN
# In short: as §1
# CRX = CRX (Homo sapiens, UniProt O43186 1-299); settings: protein: recombinant; tags: N-terminal GST; dsDNA, one strand shown
# Chain of CRX (O43186 whole entry): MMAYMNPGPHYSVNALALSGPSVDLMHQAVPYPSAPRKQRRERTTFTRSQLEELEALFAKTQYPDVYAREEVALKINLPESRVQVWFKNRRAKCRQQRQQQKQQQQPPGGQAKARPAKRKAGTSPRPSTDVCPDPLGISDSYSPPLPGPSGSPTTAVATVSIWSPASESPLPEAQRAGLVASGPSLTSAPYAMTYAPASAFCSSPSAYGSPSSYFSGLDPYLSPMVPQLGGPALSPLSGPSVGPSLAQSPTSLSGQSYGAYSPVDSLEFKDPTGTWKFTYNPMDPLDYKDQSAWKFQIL
# In short: as §1
# ETV1 = ETV1 (Homo sapiens, UniProt P50549 1-477); settings: protein: recombinant; tags: N-terminal GST; dsDNA, one strand shown
# Chain of ETV1 (P50549 whole entry): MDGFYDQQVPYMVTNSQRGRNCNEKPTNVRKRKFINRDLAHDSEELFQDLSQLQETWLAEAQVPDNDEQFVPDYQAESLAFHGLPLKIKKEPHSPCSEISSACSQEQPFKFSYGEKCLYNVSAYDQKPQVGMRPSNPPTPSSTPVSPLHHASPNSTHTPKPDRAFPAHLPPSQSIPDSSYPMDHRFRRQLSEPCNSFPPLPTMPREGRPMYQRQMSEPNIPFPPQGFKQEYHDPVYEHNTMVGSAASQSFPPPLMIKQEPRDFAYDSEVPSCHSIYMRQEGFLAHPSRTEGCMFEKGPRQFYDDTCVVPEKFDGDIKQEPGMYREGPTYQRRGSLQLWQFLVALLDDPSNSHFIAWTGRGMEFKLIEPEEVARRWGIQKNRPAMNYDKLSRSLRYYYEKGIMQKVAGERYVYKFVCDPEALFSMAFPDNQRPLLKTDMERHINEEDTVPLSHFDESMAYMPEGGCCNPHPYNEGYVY
# In short: as §1
sequence,measurement,setting,value
TAAACG,binding signal,FLI1,"1.17 fold enrichment (6-mer frequency, TF over GST control)"
same,binding signal,ELK1,"1.09 fold enrichment (6-mer frequency, TF over GST control)"
same,binding signal,GABPA,"1.15 fold enrichment (6-mer frequency, TF over GST control)"
same,binding signal,ERG,"1.09 fold enrichment (6-mer frequency, TF over GST control)"
same,binding signal,ELF1,"1.11 fold enrichment (6-mer frequency, TF over GST control)"
same,binding signal,EHF,"1.17 fold enrichment (6-mer frequency, TF over GST control)"
same,binding signal,SPI1,"1.13 fold enrichment (6-mer frequency, TF over GST control)"
same,binding signal,SPIB,"1.19 fold enrichment (6-mer frequency, TF over GST control)"
same,binding signal,ELK3,"1.13 fold enrichment (6-mer frequency, TF over GST control)"
same,binding signal,FEV,"1.12 fold enrichment (6-mer frequency, TF over GST control)"
same,binding signal,ETV5,"1.07 fold enrichment (6-mer frequency, TF over GST control)"
same,binding signal,HSF1,"1.19 fold enrichment (6-mer frequency, TF over GST control)"
same,binding signal,SPIC,"1.05 fold enrichment (6-mer frequency, TF over GST control)"
same,binding signal,ELF4,"1.13 fold enrichment (6-mer frequency, TF over GST control)"
same,binding signal,ELK4,"1.2 fold enrichment (6-mer frequency, TF over GST control)"
same,binding signal,ETV2,"1.09 fold enrichment (6-mer frequency, TF over GST control)"
same,binding signal,ELF3,"1.07 fold enrichment (6-mer frequency, TF over GST control)"
same,binding signal,CRX,"1.44 fold enrichment (6-mer frequency, TF over GST control)"
same,binding signal,ETV1,"1.13 fold enrichment (6-mer frequency, TF over GST control)"
